In all, about 310,000 compounds went through this assay and about 14,000 (4.5%) showed an effect of 50% or more. Effects have a minus sign here. For the sample, strong results were picked, then their nearest neighbours and some compounds at random.
biological target: human ether-à-go-go-related gene (hERG) potassium channel (human, UniProt Q12809); test: primary screen, population patch clamp on CHO cells stably expressing hERG; higher = less effect of the substance
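Also: peak tail current of the secondary pulse compared with the same well before compound.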

human ether-à-go-go-related gene (hERG) potassium channel, sequence (Q12809 whole entry, looked up): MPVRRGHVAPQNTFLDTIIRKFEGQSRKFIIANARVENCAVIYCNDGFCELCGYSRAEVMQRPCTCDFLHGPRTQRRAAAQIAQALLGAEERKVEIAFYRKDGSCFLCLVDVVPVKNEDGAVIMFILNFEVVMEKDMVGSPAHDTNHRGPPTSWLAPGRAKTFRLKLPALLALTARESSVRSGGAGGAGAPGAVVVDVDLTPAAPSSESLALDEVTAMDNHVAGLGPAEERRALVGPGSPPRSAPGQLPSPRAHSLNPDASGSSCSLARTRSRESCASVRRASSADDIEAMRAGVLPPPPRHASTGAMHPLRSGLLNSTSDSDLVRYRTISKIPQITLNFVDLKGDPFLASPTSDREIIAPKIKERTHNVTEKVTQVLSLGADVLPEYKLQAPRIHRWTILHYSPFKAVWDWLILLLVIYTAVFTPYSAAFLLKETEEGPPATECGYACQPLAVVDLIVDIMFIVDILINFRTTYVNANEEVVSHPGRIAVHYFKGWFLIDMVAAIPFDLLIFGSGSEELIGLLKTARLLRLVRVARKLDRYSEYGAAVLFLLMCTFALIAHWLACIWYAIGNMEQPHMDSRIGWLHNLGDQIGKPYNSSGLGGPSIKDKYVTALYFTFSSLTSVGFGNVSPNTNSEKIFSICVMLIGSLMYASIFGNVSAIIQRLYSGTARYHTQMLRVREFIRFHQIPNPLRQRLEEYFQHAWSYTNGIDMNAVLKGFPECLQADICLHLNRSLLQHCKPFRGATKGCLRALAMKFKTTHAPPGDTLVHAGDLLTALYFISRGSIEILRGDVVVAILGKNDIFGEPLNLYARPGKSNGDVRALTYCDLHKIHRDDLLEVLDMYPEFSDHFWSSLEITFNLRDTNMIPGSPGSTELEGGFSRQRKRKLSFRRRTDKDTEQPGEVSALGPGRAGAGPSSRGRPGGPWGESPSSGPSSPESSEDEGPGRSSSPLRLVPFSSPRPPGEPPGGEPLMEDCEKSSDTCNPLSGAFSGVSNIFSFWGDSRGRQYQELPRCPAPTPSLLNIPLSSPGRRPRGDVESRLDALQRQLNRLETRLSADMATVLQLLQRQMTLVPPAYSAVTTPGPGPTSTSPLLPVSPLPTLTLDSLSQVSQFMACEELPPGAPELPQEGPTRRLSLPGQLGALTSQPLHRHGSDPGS

**Q.** `CCCS(=O)(=O)N1CCCC(C(=O)NCCCN(C)c2ccccc2)C1` (centres unmarked) was tested. Which “hERG current change (%, negative = inhibition) at 10uM” value did it give?
**A.** 5.82%

**Q.** With `Cc1ccc(N2CCN(c3ccc(NC(=O)CCC(=O)O)cc3)CC2)cc1` as the compound, how does the “hERG current change (%, negative = inhibition) at 10uM” value read?
**A.** 19.6%

**Q.** `CCn1c2c(c3cc(OCC(C)C)ccc31)CCCC2=O` was tested. Which “hERG current change (%, negative = inhibition) at 10uM” value did it give?
**A.** 6.13%

**Q.** With `O=C(CNC(=O)c1ccc(Br)cc1)OCC(=O)c1ccccc1` as the compound, how does the “hERG current change (%, negative = inhibition) at 10uM” value read?
**A.** 10.2%

**Q.** For `CCOc1ccc(S(=O)(=O)N2CCN(CC)CC2)cc1NC(=O)c1ccccc1F`, which “hERG current change (%, negative = inhibition) at 10uM” value is on record?
**A.** -16.6%

**Q.** With `CCc1ccc(NC(=O)CC2C(=O)N(c3ccc(C)cc3)C(=O)N2C2CC2)cc1` (centres unmarked) as the compound, how does the “hERG current change (%, negative = inhibition) at 10uM” value read?
**A.** -4.46%

**Q.** How did the “hERG current change (%, negative = inhibition) at 10uM” value turn out when `COc1ccc(OC)c(CCNC(=O)C2CCN(c3ncnc4c3nc3n4CCCCC3)CC2)c1` was run?
**A.** -0.169%

**Q.** For `COc1ccc(C2CC(c3ccc([N+](=O)[O-])cc3)=NN2C(C)=O)cc1` (centres unmarked), which “hERG current change (%, negative = inhibition) at 10uM” value is on record?
**A.** -64.5%

**Q.** Which “hERG current change (%, negative = inhibition) at 10uM” value does the source give for `Cc1ccc(NC(=O)C(c2ccccc2)N2CCN(CC(=O)N3CCOCC3)CC2)cc1` (centres unmarked) here?
**A.** -43%

**Q.** Which “hERG current change (%, negative = inhibition) at 10uM” value does the source give for `O=C(Cn1c(C(=O)NCC2CCCO2)cc2sccc21)c1ccccc1` (centres unmarked) here?
**A.** -3.47%

**Q.** Which “hERG current change (%, negative = inhibition) at 10uM” value does the source give for `Cc1ccc(NC(=S)N(CCN(C)C)Cc2cccs2)cc1` here?
**A.** -19.3%

**Q.** For `CC1CCCN(CCCNC(=O)CCn2nc(-c3ccccc3)ccc2=O)C1` (centres unmarked), which “hERG current change (%, negative = inhibition) at 10uM” value is on record?
**A.** -39%

**Q.** For `CCOc1ccc(CN2CCN(CC(O)Cn3c4ccccc4c4ccccc43)CC2)cc1` (centres unmarked), which “hERG current change (%, negative = inhibition) at 10uM” value is on record?
**A.** -70.9%

**Q.** `OCCOCCn1c(C2CCCN2c2nc(-c3ccc(F)cc3)cs2)nc2cc(C(F)(F)F)ccc21` (centres unmarked) was tested. Which “hERG current change (%, negative = inhibition) at 10uM” value did it give?
**A.** -75.1%

**Q.** How did the “hERG current change (%, negative = inhibition) at 10uM” value turn out when `C=CCN1C(=O)/C(=C\c2cccc(OC(=O)c3ccco3)c2)SC1=S` was run?
**A.** 2.37%

**Q.** With `CCc1ccc(Nc2n[n+](-c3ccccc3)c(-c3ccc(N(CC)CC)cc3)s2)cc1.[Cl-]` as the compound, how does the “hERG current change (%, negative = inhibition) at 10uM” value read?
**A.** -36%

**Q.** For `COc1cccc(CN(C(=O)Cn2nnc(-c3ccccc3F)n2)C(C(=O)NC(C)(C)C)c2ccncc2)c1` (centres unmarked), which “hERG current change (%, negative = inhibition) at 10uM” value is on record?
**A.** -18.7%

**Q.** How did the “hERG current change (%, negative = inhibition) at 10uM” value turn out when `CNC(=O)c1ccsc1NC(=O)C1CCN(S(=O)(=O)c2cccs2)CC1` was run?
**A.** -55.1%

**Q.** Which “hERG current change (%, negative = inhibition) at 10uM” value does the source give for `CC(C)N1CCN(Cc2ccc(Sc3nncn3C)o2)CC1CCO` (centres unmarked) here?
**A.** 22.9%

**Q.** `O=C(CCN1CCN(c2ccc(Cl)cc2)CC1)Nc1nccs1` was tested. Which “hERG current change (%, negative = inhibition) at 10uM” value did it give?
**A.** -13.3%

**Q.** Which “hERG current change (%, negative = inhibition) at 10uM” value does the source give for `O=C(COC(=O)c1cc(Cl)ccc1[N+](=O)[O-])NCc1ccc(Cl)cc1Cl` here?
**A.** -11.8%

**Q.** How did the “hERG current change (%, negative = inhibition) at 10uM” value turn out when `CC(C)CCn1c(Sc2nc3ccccc3o2)nc2c1c(=O)[nH]c(=O)n2C` was run?
**A.** -20.8%

**Q.** With `C/C(=N/OC(=O)CC(C)C)c1cc(-c2ccc(Cl)cc2)no1` as the compound, how does the “hERG current change (%, negative = inhibition) at 10uM” value read?
**A.** 15%

**Q.** For `O=C(c1ccccc1)c1ccc(OCC(O)CN2CCCC2)cc1` (centres unmarked), which “hERG current change (%, negative = inhibition) at 10uM” value is on record?
**A.** -45.3%

**Q.** `CCCCNCCOc1ccccc1-c1ccccc1.O=C(O)C(=O)O` was tested. Which “hERG current change (%, negative = inhibition) at 10uM” value did it give?
**A.** -28.2%

**Q.** For `CCCCCn1c(-c2ccco2)nc2nc3ccccc3nc21`, which “hERG current change (%, negative = inhibition) at 10uM” value is on record?
**A.** -67.5%

**Q.** For `O=C(Oc1ccc(/C=N/NC(=O)c2ccccn2)cc1)c1cccc(Br)c1`, which “hERG current change (%, negative = inhibition) at 10uM” value is on record?
**A.** 11.4%

**Q.** Which “hERG current change (%, negative = inhibition) at 10uM” value does the source give for `CCN(CC)CCN(C(=O)C1=COCCO1)c1nc2c(OC)ccc(OC)c2s1.Cl` here?
**A.** -78.3%

**Q.** How did the “hERG current change (%, negative = inhibition) at 10uM” value turn out when `O=c1[nH]nc(Cc2ccc(Cl)cc2)c2ccccc12` was run?
**A.** 8.04%

**Q.** For `Cc1ccccc1NC(=O)c1cccc2nc3ccccc3nc12`, which “hERG current change (%, negative = inhibition) at 10uM” value is on record?
**A.** 13.8%

**Q.** With `COc1ccc(/C=N\NC(=O)c2ccccc2F)cc1COc1ccc(F)cc1` as the compound, how does the “hERG current change (%, negative = inhibition) at 10uM” value read?
**A.** 27.1%

**Q.** For `CCOC(=O)c1[nH]c2ccc(OC)cc2c1NC(=O)CCN1CCC(C)CC1`, which “hERG current change (%, negative = inhibition) at 10uM” value is on record?
**A.** -22.8%

**Q.** With `Cc1onc(-c2c(Cl)cccc2Cl)c1C(=O)n1nnc2ccccc21` as the compound, how does the “hERG current change (%, negative = inhibition) at 10uM” value read?
**A.** -3.48%

**Q.** How did the “hERG current change (%, negative = inhibition) at 10uM” value turn out when `CCc1ccc(NC(=O)CN2CC(c3ccccc3)CC2=O)cc1` (centres unmarked) was run?
**A.** -27.6%

**Q.** Which “hERG current change (%, negative = inhibition) at 10uM” value does the source give for `Cc1ccc(S(=O)(=O)N2CCN(S(=O)(=O)N3CCOCC3)CC2)cc1` here?
**A.** 13.4%

**Q.** With `CCN(Cc1nc(-c2ccc(Cl)cc2)no1)CC1CCCO1` (centres unmarked) as the compound, how does the “hERG current change (%, negative = inhibition) at 10uM” value read?
**A.** -62.9%

**Q.** For `Cc1ccc(C(=O)Nc2ccc(Cl)cn2)cc1S(=O)(=O)N1CCOCC1`, which “hERG current change (%, negative = inhibition) at 10uM” value is on record?
**A.** -51.4%

**Q.** For `COc1ccccc1NC(=O)CCS(=O)(=O)c1ccccc1`, which “hERG current change (%, negative = inhibition) at 10uM” value is on record?
**A.** 12.7%

**Q.** With `CC(C)N(C(=O)Nc1ccc2nsnc2c1)C(C)C` as the compound, how does the “hERG current change (%, negative = inhibition) at 10uM” value read?
**A.** 0.592%

**Q.** How did the “hERG current change (%, negative = inhibition) at 10uM” value turn out when `Nc1cc(Cl)cc(C(=O)O)c1Cl` was run?
**A.** 15.9%

**Q.** For `O=[N+]([O-])c1cccc(Nc2c3ccccc3nc3ccccc23)c1`, which “hERG current change (%, negative = inhibition) at 10uM” value is on record?
**A.** -11.5%

**Q.** For `CCc1cc2c(=O)n(Cc3ccccc3)c(SC3CCOC3=O)nc2s1` (centres unmarked), which “hERG current change (%, negative = inhibition) at 10uM” value is on record?
**A.** -80.4%

**Q.** Which “hERG current change (%, negative = inhibition) at 10uM” value does the source give for `Cc1cc2c3c(c1C)C(=O)C(=O)N3C(C)(C)CC2C` (centres unmarked) here?
**A.** 6.5%

**Q.** Which “hERG current change (%, negative = inhibition) at 10uM” value does the source give for `COc1ccc(NC(=O)c2cc(-c3ccc(C)cc3)on2)cc1OC` here?
**A.** 19.4%

**Q.** For `CSCC(C)N1CCC(N2CCC(C(=O)NCc3ccccn3)CC2)CC1` (centres unmarked), which “hERG current change (%, negative = inhibition) at 10uM” value is on record?
**A.** -9.59%

**Q.** For `Nc1c(S(=O)(=O)c2cc(Cl)ccc2Cl)c2nc3ccccc3nc2n1CCN1CCOCC1`, which “hERG current change (%, negative = inhibition) at 10uM” value is on record?
**A.** -15.3%

**Q.** How did the “hERG current change (%, negative = inhibition) at 10uM” value turn out when `COc1c(C)cc(C(=O)C2CCCN(Cc3ccccn3)C2)cc1C` (centres unmarked) was run?
**A.** -16.5%

**Q.** For `CN(C)S(=O)(=O)c1cc(NC2CC(=O)N(c3ccc(F)cc3)C2=O)ccc1Cl` (centres unmarked), which “hERG current change (%, negative = inhibition) at 10uM” value is on record?
**A.** -51.1%

**Q.** Which “hERG current change (%, negative = inhibition) at 10uM” value does the source give for `Nc1nc(CSc2ccccn2)nc(Nc2ccccc2)n1` here?
**A.** 1.81%

**Q.** For `Cc1ccc(/C=C/C(=O)NCCc2c[nH]c3ccccc23)o1`, which “hERG current change (%, negative = inhibition) at 10uM” value is on record?
**A.** -7.78%

**Q.** `Cc1cccc(C)c1OCCN1CCOCC1.O=C(O)C(=O)O` was tested. Which “hERG current change (%, negative = inhibition) at 10uM” value did it give?
**A.** -0.56%

**Q.** For `COc1cccc(-c2nc(N3CCN(C)CC3)c3ccccc3n2)c1O`, which “hERG current change (%, negative = inhibition) at 10uM” value is on record?
**A.** -30.8%

**Q.** Which “hERG current change (%, negative = inhibition) at 10uM” value does the source give for `CC(C)Cn1c(SCC(=O)N2CC(=O)Nc3ccccc32)nc2ccccc21` here?
**A.** 4.27%

**Q.** Which “hERG current change (%, negative = inhibition) at 10uM” value does the source give for `O=C(NCc1ccco1)c1ccc(OCC2CCCO2)cc1` (centres unmarked) here?
**A.** -23.2%

**Q.** Which “hERG current change (%, negative = inhibition) at 10uM” value does the source give for `CCc1nnc(NC(=O)CSc2nnc(COc3ccccc3)n2Cc2ccccc2)s1` here?
**A.** 5.71%

**Q.** `COc1cccc(C(=O)Nc2c(C)n[nH]c2C)c1` was tested. Which “hERG current change (%, negative = inhibition) at 10uM” value did it give?
**A.** -0.143%

From publication PMC4336329 (PLoS ONE, 2015)
